MARV entry inh – qHTS for inhibitors of binding or entry into cells for Marburg Virus | Potency, µM (doses to about 37.8 µM), usual class: inhibitors | hit rate 1.8% among 300,000 | Marburg virus pseudotyped entry inhibition, cell reporter; calls by dose curve; tested in HEK293 cells
LASV entry inh – qHTS for Inhibitors of binding or entry into cells for Lassa Virus. Lassa virus pseudotype entry inhibition, cell reporter. Potency, µM (series often up to 37.9 µM), actives largely listed as inhibitors. hit rate 1.2% among 300,000. AID 540256, 2011; calls by dose curve; tested in HEK293 cells; further: nearly all actives have a fitted effect of over 50% in size
Shiga toxin inh – A qHTS for Small Molecule Inhibitors of Shiga Toxin | Vero cells, Shiga toxin protein synthesis inhibition reporter | inhibition, % at 38.7 µM | hit rate 9.2% among 290,000 | AID 2315, 2010; in the data active means inhibition mostly above about 28%, no sharp cut-off; inactive means mostly below about 43%
VACV mCherry inh – qHTS for Stage-Specific Inhibitors of Vaccinia Orthopoxvirus: mCherry Reporter Primary qHTS | Vaccinia virus mCherry reporter infection, fluorescence | Potency, µM (highest dose often 36.5 µM), hits mostly inhibitors | hit rate 0.63% among 310,000 | AID 720579, 2013; calls by dose curve; tested in A549 cells; further: nearly all actives have a fitted effect of over 35% in size
CHX counter – Cycloheximide Counterscreen for Small Molecule Inhibitors of Shiga Toxin | cell reporter, cycloheximide protein synthesis inhibition counterscreen | max response, % | hit rate 12% among 300,000 | AID 2314, 2010; in the data active means max response mostly above about 13%, no sharp cut-off; inactive means mostly below about 14%; further: read at 38.3 µM for the half of the compounds with a filed dose
VACV Venus inh – qHTS for Stage-Specific Inhibitors of Vaccinia Orthopoxvirus: Venus Reporter Primary qHTS; Vaccinia virus Venus reporter expression, fluorescence; Potency, µM (highest dose often 36.5 µM), actives largely listed as inhibitors; hit rate 0.46% among 330,000; AID 720580, 2013; calls by dose curve; tested in A549 cells; further: nearly all actives have a fitted effect of over 30% in size
A number is an active result; – = inactive; ? = inconclusive; · = no result given; + = active, no number; [ ] = dose if it differs, or a comment. Only a selection was taken, and hits are over-represented in it overall.

SMILES	MARV entry inh	LASV entry inh	Shiga toxin inh	VACV mCherry inh	CHX counter	VACV Venus inh
COc1ccc(NC(=O)C(C)N2Cc3ccccc3C2=O)cc1OC (centres undefined)	·	–	·	–	·	–
O=C(COC(=O)c1c2c(nc3ccccc13)/C(=C\c1cccs1)CCC2)Nc1ccccc1	?	?	–	?	–	?
Cc1ccc(NC(=S)NNC(=S)NC2CCCCC2)cc1	–	?	–	–	–	–
O=C(c1ccc(C(=O)N2CCOCC2)nc1)N1CCOCC1	–	–	–	·	–	·
O=C(Nc1ccc(Br)cc1)NC1CCCCCCC1	–	?	137.0	–	44.0	–
O=C(N/N=C/c1cccs1)C(=O)Nc1cccc(Cl)c1	·	·	55	·	20	·
Cc1ccc(C)c(-c2nnc(NC(=O)c3ccc([N+](=O)[O-])o3)o2)c1	–	?	·	?	·	?
CC(C)NS(=O)(=O)c1ccc(NC(=O)NC2CCCCC2)cc1	?	?	–	–	14.1	–
COc1ccc(-c2nc3ccccc3c(=O)[nH]2)cc1	13µM	?	56	–	43	–
C=CCn1c(NCc2ccccc2)nc2ccccc21	?	–	–	·	15.5	·
CC1CCCCN1Cc1c(O)ccc2c(=O)c(-c3ccc(Cl)cc3)coc12 (centres undefined)	?	–	–	–	29.7	–
O=C(Nc1ccc(Cl)c(C(F)(F)F)c1)C(Cc1ccccc1)NS(=O)(=O)c1ccc(Br)s1 (centres undefined)	–	–	·	–	·	–
COc1cccc(CNC(=O)C2CCN(C(=O)c3cnn(-c4ccccc4)c3-n3cccc3)CC2)c1	?	–	·	–	·	–
O=C(N/N=C\c1ccc(Cl)s1)c1cccs1	–	?	–	–	43	–
Cc1cc(SCC(=O)OCC(=O)N2CCCC2=O)c(C)cc1Br	–	?	·	–	·	–
CCN(CC)S(=O)(=O)c1cccc(NC(=O)CN(C)Cc2cccc(OC)c2)c1	23.1µM	11.2µM	–	–	–	–
C#CCNC(=O)C1=C[C@H](c2cn(C(C)=O)c3ccccc23)[C@@H](CCCO)[C@H](OCC)O1	·	·	–	–	–	–
Cc1cc(C=C2C(=O)c3ccccc3C2=O)c(C)n1C	?	–	63	–	65	–
COc1ccc(N2CCN(C(=O)CCN3C(=S)NC(C)(C)CC3C)CC2)cc1 (centres undefined)	–	·	–	–	–	–
Clc1ccc2c(N/N=C/c3ccc(Br)cc3)ccnc2c1	3.3µM	?	–	?	–	?
COc1ccc2nc(NC(=O)Cn3cnc4c(=O)n(C)c(=O)n(C)c43)sc2c1	–	–	–	·	–	·
COC(=O)c1c(OCc2ccccc2)cc(=O)n2c1CCN(Cc1cccc(C)n1)CC2	·	·	·	–	·	–
CCN1C(=O)/C(=C2\C=Cc3ccccc3N2CC)SC1=S	–	–	–	–	–	–
Cc1ccc(OCc2nc(-c3ccccn3)no2)cc1	–	–	–	–	29	–
COc1ccc(N(CC(=O)NCCc2cccc(C)c2)S(=O)(=O)c2c(C)nn(C)c2C)cc1	?	–	·	–	·	–
SMILES	MARV entry inh	LASV entry inh	Shiga toxin inh	VACV mCherry inh	CHX counter	VACV Venus inh
COc1ccc(C=CC(=O)c2ccc(OC)c(OC)c2)cc1O	·	·	·	?	·	10µM
COc1cc(C=CC(=O)N2CCN(CC(=O)N3CCCC3)CC2)cc(OC)c1OC	·	·	·	–	·	–
CC(=O)c1ccsc1B(O)O	·	·	·	–	·	–
COc1cc(C)ccc1OCc1cc(C(=O)N2CCCCCCC2)no1	–	–	92.4	–	51.2	–
NS(=O)(=O)c1ccc(NC(=O)c2cc(=O)c3ccccc3o2)cc1	–	–	–	–	–	–
N#CC(=C1N=c2ccccc2=N1)c1c(O)[nH]c2ccccc12	–	·	–	·	–	·
CC(c1cccs1)N(C)Cc1nc(CCc2ccccc2)no1 (centres undefined)	–	–	37.0	·	–	·
Cc1ccc(NC(=O)c2ccco2)c(NC(=O)Cc2cccs2)c1	–	–	–	·	–	·
O=C(Nc1nc(-c2cccc3ccccc23)cs1)c1ccc2c(c1)S(=O)(=O)c1ccccc1C2=O	–	–	61.9	–	21.4	–
CCn1cc(C(=O)OCC(=O)Nc2cccc(Cl)c2C)c(=O)c2ccc(C)nc21	–	–	·	–	·	–
Cc1nn(-c2ccc(N3CCCCC3)nn2)c(C)c1CCC(=O)NCc1ccc(Cl)cc1	·	?	·	–	·	–
Cc1cc(C)n(C(=O)c2ccc(Cl)c(F)c2F)n1	?	–	–	–	–	–
CCOC(=O)c1ccc(N2Cc3ccccc3C2=NC(=O)c2ccncc2)cc1	·	·	58	·	28	·
C=CCC(=O)OCC(=O)Nc1ccc(Oc2ccccc2)cc1	–	·	–	·	–	·
CCOC(=O)c1sc(=S)n(C)c1NC(=O)c1ccc(OC)cc1	–	–	–	–	–	–
COc1cccc(CCNc2ncnc3c2nnn3C)c1	·	–	·	–	·	–
Brc1cccc(CNc2nc3ccccc3n2CCN2CCCCC2)c1	·	·	–	·	–	·
Nc1c(C(=O)Nc2ccc(S(=O)(=O)N3CCCC3)cc2)sc2nc3ccc(OC(F)(F)F)cc3cc12	6.3µM	?	–	–	–	–
CN(C(=O)C1CCCO1)c1nnc(-c2ccccn2)s1 (centres undefined)	–	?	47	–	50	–
Cc1ccccc1C(=O)Nc1nc2nc(C)c(C)c(=O)n2[nH]1	?	?	·	–	·	–
CCc1ccc(NC(=O)CCCc2nnc3n(C(C)CC)c(=O)c4sccc4n23)cc1 (centres undefined)	·	–	·	–	·	–
O=C(Nc1ccc2c(c1)OCCO2)C1CCCN1C(=O)Nc1ccc(F)cc1 (centres undefined)	–	–	–	–	11.6	–
CCN1CCN(c2cc3c(nn2)Oc2ccccc2N3C)CC1	?	–	52.0	–	49.0	–
c1ccc(OCCCc2nc(-c3ccccn3)no2)cc1	–	–	42	·	34	–
COc1cccc(/C=N/NC(=O)c2c(C)nc3ccc(Cl)cn23)c1O	1µM	?	–	3.16µM	–	?
SMILES	MARV entry inh	LASV entry inh	Shiga toxin inh	VACV mCherry inh	CHX counter	VACV Venus inh
COc1ccc(NC(C)=O)cc1NC(=O)CSc1nnc(-c2ccccc2)n1N	–	–	59.6	–	–	–
COC(=O)c1ccc2[nH]c3c(c2c1)CC(C)CC3 (centres undefined)	·	·	59	·	36	·
COC(=O)Nc1ccc(S(=O)(=O)NCc2ccccn2)cc1	–	–	–	–	–	–
COc1ccccc1NS(=O)(=O)c1cccc(NC(=O)Cc2cccs2)c1	–	16µM	–	–	–	–
CCOc1ccc(OCc2ccc(C(=O)NC(C)C)o2)cc1	·	·	43	·	40	·
Oc1[nH]c(=S)sc1C=C1N=c2ccccc2=N1	–	–	38.3	–	25.2	–
COc1ccc(OC)c(CC(=O)Nc2ccc3c(c2)CCC3)c1	–	–	–	–	–	–
CN(C)S(=O)(=O)c1ccc(N2CCCC2)c(C(=O)Nc2nc3ccccc3s2)c1	?	–	47.5	?	–	–
COc1cc2ncc(C(=O)c3ccc(C)cc3)c(N3CCCCC3)c2cc1OC	?	·	·	–	·	–
COc1ccc(Cn2c(-c3ccc(OC)cc3)n[nH]c2=S)cc1	–	?	–	–	–	–
C=CCn1c(SCC(=O)Nc2ccc(-c3nc4ccc(C)cc4s3)cc2)nnc1-c1ccncc1	?	?	–	–	19.0	–
Cc1nn(C(C)(C)C)c(OC(=O)c2ccc3c(c2)OCO3)c1S(=O)(=O)c1ccccc1	?	8.9µM	–	·	37	?
O=C(Nc1ccc(Cl)c(Cl)c1)c1ccc(Cn2cc(Cl)cn2)cc1	–	·	+	·	32	·
COc1cc(OC)c(N(C)S(=O)(=O)c2cccc(C(=O)OCC(=O)NCc3ccco3)c2)cc1Cl	–	–	–	–	21	–
COc1ccccc1NS(=O)(=O)c1cccc(NC(=O)Nc2ccccc2)c1	?	15µM	–	–	–	?
Cc1ccc(C2NC(=O)NC3=C2CCc2ccccc23)cc1 (centres undefined)	–	–	70.6	–	57.2	–

High-throughput results deposited in PubChem by National Center for Advancing Translational Sciences (NCATS).
